The results in this text go back to PubChem BioAssay (NCATS).

Experiment [1] can be described thus: P-glycoprotein substrates identified in KB-8-5-11 adenocarcinoma cell line, qHTS therapeutic library screen (AID 1346987). Also: nearly all actives have a fitted effect of over 65% in size. Also: potency is read from the fitted curve at half-maximal effect. Summed up: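 KB-8-5-11, a colchicine-selected P-gp-overexpressing KB-3-1 subline, was grown without colchicine for the assay. Cells were seeded at 500 cells/well, dosed in concentration-response and incubated 72 h at 37 degree C, 5% CO2. Viability was read by CellTiter-Glo luminescence.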
For orientation: Quantitative high-throughput screening tests each substance at several concentrations.

A short description of experiment [2]: NS1 protein of Zika virus - qHTS assay to identify small molecule inhibitors in human HEK 293 cells (AID 1347053). Also: nearly all actives have a fitted effect of over 55% in size. Also: potency is read from the fitted curve at half-maximal effect. In a few lines:
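Inhibition of NS1 expression was scored in HEK 293 cells given compound 1 h ahead of MR766 virus (MOI = 0.5). Following 24 h at 37 C, two anti-NS1 antibodies generated a TR-FRET signal, scaled between uninfected and infected controls.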

The nature of experiment [3]: qHTS of pediatric cancer cell lines to identify multiple opportunities for drug repurposing: Primary screen for TC32 cells (AID 1347089). Also: nearly all actives have a fitted effect of over 60% in size. Also: potency is read from the fitted curve at half-maximal effect. In a few lines: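 Luminescent ATP read-out (CellTiter-Glo) of metabolically active TC32 cells after 48 h exposure. Concentration-response curves came from 11-point (MIPE, 0.78 nM–46 µM) or 8-point (NPC, 0.59 nM–46 µM) primary titrations; follow-up used 11 points.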

The nature of experiment [4]: qHTS of pediatric cancer cell lines to identify multiple opportunities for drug repurposing: Primary screen for DAOY cells (AID 1347090). Also: nearly all actives have a fitted effect of over 55% in size. Also: potency is read from the fitted curve at half-maximal effect. In a few lines:
(§1)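 Cell viability, CellTiter-Glo luminescence; 500-1,000 cells/well, 8- or 11-point titration, 48 h compound exposure at 37 degrees C, 5% CO2. Controls: DMSO neutral, bortezomib 2.3 µM final as positive.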

Experiment [5] is described as follows: qHTS of pediatric cancer cell lines to identify multiple opportunities for drug repurposing: Primary screen for SJ-GBM2 cells (AID 1347091). Also: potency is read from the fitted curve at half-maximal effect. Summed up:
as §1

Experiment [6] in a line: qHTS of pediatric cancer cell lines to identify multiple opportunities for drug repurposing: Primary screen for A673 cells (AID 1347092). Also: nearly all actives have a fitted effect of over 45% in size. Also: potency is read from the fitted curve at half-maximal effect. Summed up: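 Cell viability of A673 measured by CellTiter-Glo ATP luminescence after 48 hours compound exposure. Dilution series spanned 0.78 nM to 46 µM (MIPE, 11-point) or 0.59 nM to 46 µM (NPC, 8-point); bortezomib 2.3 uM positive control.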

A short description of experiment [7]: qHTS of pediatric cancer cell lines to identify multiple opportunities for drug repurposing: Primary screen for SK-N-MC cells (AID 1347093). Also: potency is read from the fitted curve at half-maximal effect. Summed up:
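Metabolically active cells were quantified by ATP-dependent luminescence (CellTiter-Glo, 15 min at room temperature) following 48 h treatment. Cells had been plated at 500-1,000 per well and settled for 5 h beforehand.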

A short description of experiment [8]: qHTS of pediatric cancer cell lines to identify multiple opportunities for drug repurposing: Primary screen for BT-37 cells (AID 1347094). Also: potency is read from the fitted curve at half-maximal effect. In a few lines:
(§2)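 CRCs from 8- or 11-point titrations (lowest final 0.59 nM NPC, 0.78 nM MIPE). Cell viability: CellTiter-Glo after 48 h incubation, 15 min room-temperature development, luminescence imaging.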

Experiment [9] is described as follows: qHTS of pediatric cancer cell lines to identify multiple opportunities for drug repurposing: Primary screen for NB-EBc1 cells (AID 1347095). Also: potency is read from the fitted curve at half-maximal effect. Summed up:
as §2

The nature of experiment [10]: qHTS of pediatric cancer cell lines to identify multiple opportunities for drug repurposing: Primary screen for U-2 OS cells (AID 1347096). Also: nearly all actives have a fitted effect of over 50% in size. In a few lines:
(§3)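 Cells (500-1,000/well) rested 5 h, then received compounds for 48 h; metabolically active cells were measured by CellTiter-Glo luminescence. Final concentrations spanned up to 46 µM (MIPE, 11-point) or 0.59 nM-46 µM (NPC, 8-point) in primary screens, 11-point in follow-ups.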

The nature of experiment [11]: qHTS of pediatric cancer cell lines to identify multiple opportunities for drug repurposing: Primary screen for SK-N-SH cells (AID 1347098). Also: nearly all actives have a fitted effect of over 65% in size. Also: potency is read from the fitted curve at half-maximal effect. In a few lines: as §3
Experiment [12] can be described thus: qHTS of pediatric cancer cell lines to identify multiple opportunities for drug repurposing: Primary screen for Saos-2 cells (AID 1347097). Also: nearly all actives have a fitted effect of over 40% in size. Also: potency is read from the fitted curve at half-maximal effect. Summed up: as §2
The nature of experiment [13]: Natriuretic polypeptide receptor (hNpr1) antagonism - Pilot counterscreen GloSensor control cell line (AID 1347045; calls by dose curve; also: series mostly up to about 38 µM). In a few lines:
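HEK293 cGMP GloSensor cells preloaded 2 h with 2% GloSensor reagent, then compound 30 min before baseline luminescence read. Stimulated with 50 uM sodium nitroprusside, 20 min at room temperature, then read again; counterscreen for Npr1 antagonism.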
On the technique in general: The purpose of a counterscreen is to sort out artefacts and off-target activity.

For experiment [14], the target named is Atrial natriuretic peptide receptor 1 (Homo sapiens) (UniProt P16066). As to the kind of experiment: Natriuretic polypeptide receptor (hNpr1) antagonism - Pilot screen (AID 1347049; calls by dose curve;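 also: agonist-evoked cGMP luminescence read 20 min after hNppA addition; series mostly up to about 58 µM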). In a few lines:
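Readout is cGMP-driven firefly luciferase luminescence in HEK293 cells carrying hNpr1 and a PDE5-domain GloSensor, read before and 20 min after 0.1 nM hNppA stimulation. Cells had 2% substrate reagent for 2 h and test compound for 30 min.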

The target in experiment [15] is Atrial natriuretic peptide receptor 2 (Homo sapiens) (UniProt P20594). As to the kind of experiment: Natriuretic polypeptide receptor (hNpr2) antagonism - Pilot subtype selectivity assay (AID 1347050; calls by dose curve). In a few lines:
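Pilot selectivity screen against hNpr2: HEK293 cGMP-sensor cells are treated with LOPAC1280 compounds, then with hNppC peptide at 1 nM final. The cGMP-driven luminescence change over 20 min at room temperature is the read-out.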

The target of experiment [16] is T1, Tyrosine-protein phosphatase non-receptor type substrate 1 (Homo sapiens) + Leukocyte surface antigen CD47 (Homo sapiens) (UniProt P78324+Q08722). As to the kind of experiment: CD47-SIRPalpha protein protein interaction - LANCE assay qHTS validation (AID 1347057; active = well fitted curve in the direction sought with a large enough effect in the signal ratio, with a control signal flat, not every such curve was filed as active; the % refers to the signal ratio; also: series mostly up to about 38 µM). Summed up: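 First, His-tagged CD47 and Eu-labelled anti-His antibody met the compound for 30 min; next, site-specifically biotinylated SIRPalpha was added for 30 min; finally streptavidin-APC was added before reading the TR-FRET ratio.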
For orientation: In TR-FRET formats the signal depends on donor and acceptor labels being close together.

The target of experiment [17] is T1, Tyrosine-protein phosphatase non-receptor type substrate 1 (Homo sapiens) + Leukocyte surface antigen CD47 (Homo sapiens). As to the kind of experiment: CD47-SIRPalpha protein protein interaction - HTRF assay qHTS validation (AID 1347058; active = well fitted curve in the direction sought with a large enough effect in the signal ratio, not every such curve was filed as active; the % refers to the signal ratio;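 also: recombinant soluble extracellular CD47 with His tag and biotinylated SIRPalpha domains; series mostly up to about 38 µM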). In a few lines: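 TR-FRET read (Ch1/Ch2 ratio) of soluble extracellular CD47 and Avi-biotinylated SIRPalpha domains in PBS pH 7.4 with 0.05% IGEPAL; 7-point compound titration. Sequential 30 min room-temperature steps; non-biotinylated SIRPalpha as control inhibitor.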

For experiment [18] the target is unchanged. As to the kind of experiment: CD47-SIRPalpha protein protein interaction - Alpha assay qHTS validation (AID 1347059).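 Also: bead proximity luminescence from CD47 binding SIRPalpha after compound preincubation with SIRPalpha.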 Summed up: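 Binding is measured by AlphaScreen proximity: Ni-NTA acceptor beads capture His-CD47, streptavidin donor beads capture biotin-SIRPalpha. Each of three additions (SIRPalpha with compound, CD47, beads) incubates 30 min at room temperature protected from light.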

Experiment [19] has as its target Parathyroid hormone/parathyroid hormone-related peptide receptor (Homo sapiens) (UniProt Q03431). As to the kind of experiment: qHTS for PTHR1 Agonists: Optimization Screen against the NCGC LOPAC library (AID 1347079).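 Also: GloSensor cAMP luminescence in HEK-293 GP2 cells expressing human PTHR1 with IBMX.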 Summed up:
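Agonist readout: GloSensor cAMP luminescence, read after 15 min at room temperature. HEK-293-derived GP2 line carries PTHR1; compounds tested as a titration for 1 hr at 37C in presence of IBMX. M-PTH (1-15) served as control.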

Inconclusive results are not listed. The source made the active and inactive calls. Unless noted, calls follow the shape of the dose curve; as a rule, active = well fitted curve in the direction sought with a large enough effect; inconclusive = small, poorly fitted or top-dose-only effect, or another doubt; inactive = no such curve, though single readings can be large; an effect the other way counts as inactive or inconclusive.

T1 sequence (P78324 whole entry, looked up): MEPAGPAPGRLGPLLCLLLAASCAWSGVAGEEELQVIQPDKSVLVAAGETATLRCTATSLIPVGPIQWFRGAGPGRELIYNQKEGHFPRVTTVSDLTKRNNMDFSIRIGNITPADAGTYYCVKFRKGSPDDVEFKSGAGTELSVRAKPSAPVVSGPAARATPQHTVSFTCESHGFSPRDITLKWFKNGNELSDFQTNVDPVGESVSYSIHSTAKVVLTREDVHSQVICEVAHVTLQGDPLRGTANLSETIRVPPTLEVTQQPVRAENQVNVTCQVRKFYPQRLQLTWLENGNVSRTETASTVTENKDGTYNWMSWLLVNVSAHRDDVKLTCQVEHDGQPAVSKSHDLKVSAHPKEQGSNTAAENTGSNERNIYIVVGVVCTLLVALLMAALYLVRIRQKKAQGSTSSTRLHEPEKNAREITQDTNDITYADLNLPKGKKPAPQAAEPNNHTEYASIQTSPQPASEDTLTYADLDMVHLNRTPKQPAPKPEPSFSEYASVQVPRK
T1 sequence (Q08722 whole entry, looked up): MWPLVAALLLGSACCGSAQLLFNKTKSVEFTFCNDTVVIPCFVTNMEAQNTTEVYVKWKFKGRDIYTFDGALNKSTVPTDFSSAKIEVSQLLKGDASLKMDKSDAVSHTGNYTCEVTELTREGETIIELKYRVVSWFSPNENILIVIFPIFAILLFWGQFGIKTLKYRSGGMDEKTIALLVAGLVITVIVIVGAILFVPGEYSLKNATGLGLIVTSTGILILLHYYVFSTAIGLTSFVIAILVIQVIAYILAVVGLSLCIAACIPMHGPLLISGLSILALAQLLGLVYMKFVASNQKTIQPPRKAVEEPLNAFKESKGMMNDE
Atrial natriuretic peptide receptor 1 (Homo sapiens), sequence (P16066 whole entry, looked up): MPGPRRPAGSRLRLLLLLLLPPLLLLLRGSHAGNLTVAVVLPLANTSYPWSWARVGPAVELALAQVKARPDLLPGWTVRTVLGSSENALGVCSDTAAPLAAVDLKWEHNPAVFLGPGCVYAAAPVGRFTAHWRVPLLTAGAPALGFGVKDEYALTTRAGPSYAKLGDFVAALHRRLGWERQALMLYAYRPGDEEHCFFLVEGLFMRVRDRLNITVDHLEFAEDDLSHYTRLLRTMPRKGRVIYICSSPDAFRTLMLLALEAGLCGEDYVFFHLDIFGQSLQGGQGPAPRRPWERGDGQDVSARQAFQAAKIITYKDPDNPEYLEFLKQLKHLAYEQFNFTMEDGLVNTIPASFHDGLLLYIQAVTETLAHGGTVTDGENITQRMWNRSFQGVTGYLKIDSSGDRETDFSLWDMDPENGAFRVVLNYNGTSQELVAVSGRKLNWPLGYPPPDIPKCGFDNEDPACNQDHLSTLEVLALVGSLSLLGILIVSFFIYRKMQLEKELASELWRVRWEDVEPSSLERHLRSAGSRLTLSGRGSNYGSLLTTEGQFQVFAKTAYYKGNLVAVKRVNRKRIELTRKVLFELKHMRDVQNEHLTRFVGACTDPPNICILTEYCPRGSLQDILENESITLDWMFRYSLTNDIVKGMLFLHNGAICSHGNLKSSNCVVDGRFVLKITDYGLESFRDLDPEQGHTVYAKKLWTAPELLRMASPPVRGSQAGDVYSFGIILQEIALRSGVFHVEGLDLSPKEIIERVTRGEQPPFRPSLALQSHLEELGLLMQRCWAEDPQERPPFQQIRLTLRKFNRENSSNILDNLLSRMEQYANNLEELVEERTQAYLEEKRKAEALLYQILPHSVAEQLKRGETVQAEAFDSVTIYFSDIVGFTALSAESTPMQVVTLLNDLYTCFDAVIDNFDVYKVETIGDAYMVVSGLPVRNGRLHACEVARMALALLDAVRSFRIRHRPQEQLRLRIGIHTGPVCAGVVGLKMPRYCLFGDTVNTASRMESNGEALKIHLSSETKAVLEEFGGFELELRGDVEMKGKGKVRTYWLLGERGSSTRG
Atrial natriuretic peptide receptor 2 (Homo sapiens), sequence (P20594 whole entry, looked up): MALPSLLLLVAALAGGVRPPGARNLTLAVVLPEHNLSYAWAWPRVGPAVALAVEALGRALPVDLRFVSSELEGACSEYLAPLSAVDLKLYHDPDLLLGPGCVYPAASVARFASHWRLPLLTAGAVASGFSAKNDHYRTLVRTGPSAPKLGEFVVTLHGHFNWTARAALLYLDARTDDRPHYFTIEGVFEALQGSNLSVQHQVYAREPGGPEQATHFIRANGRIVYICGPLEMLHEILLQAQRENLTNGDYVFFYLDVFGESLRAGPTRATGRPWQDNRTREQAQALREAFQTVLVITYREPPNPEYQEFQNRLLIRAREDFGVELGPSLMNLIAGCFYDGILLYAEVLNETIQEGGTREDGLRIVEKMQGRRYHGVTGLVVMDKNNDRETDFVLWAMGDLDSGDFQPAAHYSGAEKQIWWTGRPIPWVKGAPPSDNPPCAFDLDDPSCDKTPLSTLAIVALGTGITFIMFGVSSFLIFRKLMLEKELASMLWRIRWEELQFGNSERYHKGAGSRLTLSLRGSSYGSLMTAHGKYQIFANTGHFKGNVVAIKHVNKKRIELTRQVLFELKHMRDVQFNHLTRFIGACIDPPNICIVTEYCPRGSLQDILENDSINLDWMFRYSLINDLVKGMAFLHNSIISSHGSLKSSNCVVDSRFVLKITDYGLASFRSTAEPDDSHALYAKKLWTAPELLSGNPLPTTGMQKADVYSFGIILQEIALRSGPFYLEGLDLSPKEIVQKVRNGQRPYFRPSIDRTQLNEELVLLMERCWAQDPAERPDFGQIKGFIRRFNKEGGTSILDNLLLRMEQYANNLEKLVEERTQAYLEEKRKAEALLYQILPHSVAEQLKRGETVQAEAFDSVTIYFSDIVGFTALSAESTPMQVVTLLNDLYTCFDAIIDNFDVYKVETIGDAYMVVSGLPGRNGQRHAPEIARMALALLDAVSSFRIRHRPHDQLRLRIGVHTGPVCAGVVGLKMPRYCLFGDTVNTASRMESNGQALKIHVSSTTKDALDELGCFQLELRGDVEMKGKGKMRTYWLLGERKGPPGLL
Parathyroid hormone/parathyroid hormone-related peptide receptor (Homo sapiens), sequence (Q03431 whole entry, looked up): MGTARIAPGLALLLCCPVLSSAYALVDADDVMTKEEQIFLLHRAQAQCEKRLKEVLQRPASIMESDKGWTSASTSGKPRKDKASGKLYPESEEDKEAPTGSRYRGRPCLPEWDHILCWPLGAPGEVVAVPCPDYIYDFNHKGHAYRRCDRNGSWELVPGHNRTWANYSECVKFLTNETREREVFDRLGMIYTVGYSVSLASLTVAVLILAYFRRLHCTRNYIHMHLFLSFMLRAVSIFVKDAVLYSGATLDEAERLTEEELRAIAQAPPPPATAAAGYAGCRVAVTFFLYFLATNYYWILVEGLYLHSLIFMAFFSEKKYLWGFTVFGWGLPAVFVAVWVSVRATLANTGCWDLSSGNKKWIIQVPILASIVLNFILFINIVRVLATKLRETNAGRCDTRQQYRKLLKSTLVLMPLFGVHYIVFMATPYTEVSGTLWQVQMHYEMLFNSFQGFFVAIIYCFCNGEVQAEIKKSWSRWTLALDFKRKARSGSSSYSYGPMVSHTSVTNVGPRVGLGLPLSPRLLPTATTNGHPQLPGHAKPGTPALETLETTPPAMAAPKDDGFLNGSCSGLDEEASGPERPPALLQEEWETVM

`CCNC(=O)[C@H]1O[C@@H](n2cnc3c(N)nc(NCCc4ccc(CCC(=O)O)cc4)nc32)[C@H](O)[C@H]1O`: the Potency result in experiment [1], in [2], in experiment [3], in [4], in experiment [5] and in [6] was “inactive” throughout. In addition, the Potency entry in experiment [7], in experiment [8], in experiment [9], in experiment [10] and in [11] was “inactive” in each case.
On to `CC1(C)[C@H]2CC[C@]3(C)[C@@H](C(=O)C=C4[C@@H]5C[C@@](C)(C(=O)O)CC[C@]5(C)CC[C@]43C)[C@@]2(C)CC[C@@H]1O`, for which the Potency result in experiment [1], in experiment [2], in [3], in experiment [4], in experiment [5] and in [6] was “inactive” in each case. Moreover, the Potency result in [7], in experiment [8], in experiment [10], in experiment [12] and in [11] was “inactive” each time.
`CC[C@H](C)C(=O)O[C@H]1C[C@H](O)C=C2C=C[C@H](C)[C@H](CC[C@@H](O)C[C@@H](O)CC(=O)O)[C@H]21`: the Potency result in experiment [1], in [2], in experiment [3], in experiment [4], in experiment [5] and in experiment [6] was “inactive” in each case. The Potency result in experiment [7], in [8], in [9] and in experiment [11] was “inactive” each time.
On to `Cc1ccc(C(=O)N(CCCN)[C@@H](c2nc3cc(Cl)ccc3c(=O)n2Cc2ccccc2)C(C)C)cc1`, for which the Potency was 118 nM (active) in [1]; 16.5 nM (active) in experiment [3]; 1.5 nM (active) in experiment [4]; 1 nM (active) in experiment [5]; 1 nM (active) in experiment [6]; 1.7 nM (active) in [7]. Further, the Potency in experiment [9] was 1 nM (active). In addition, the Potency entry in experiment [2], in experiment [10] and in [11] was “inactive” each time.
With `C=CCc1cccc(C=NNC(=O)CN2CCN(Cc3ccccc3)CC2)c1O`, the Potency in experiment [1] was 10500 nM (active); in [2] it was 13200 nM (active); in experiment [4], 18700 nM (active); in [5], 6620 nM (active); in experiment [7], 11800 nM (active); in [8] it was 9680 nM (active). Moreover, the values for the Potency in experiment [9] and in experiment [11] were 5900 nM (active) and 9610 nM (active), respectively. Also, the molecule was called inactive in experiment [13], in experiment [14], in experiment [15], in experiment [16], in [17] and in experiment [18]. In [19], the outcome was inactive. For the same molecule, in [10], the Potency result is “inactive”.
In the case of `O=C(O)C1=NC(C(=O)O)CC(C=CN2c3cc(O)c(OC4OC(CO)C(O)C(O)C4O)cc3CC2C(=O)O)=C1` (stereo unspecified), the Potency entry in experiment [1], in experiment [2], in [3], in experiment [4], in experiment [5] and in [6] was “inactive” throughout. Also, the Potency entry in experiment [8], in experiment [9], in experiment [10] and in experiment [11] was “inactive” each time.
Turning to `OC[C@H]1O[C@@H](O[C@H]2[C@@H](O)[C@@](O)(CO)O[C@@H]2CO)[C@H](O)[C@@H](O)[C@@H]1O`, the Potency result in experiment [1], in experiment [2], in [3], in experiment [4], in experiment [5] and in experiment [6] was “inactive” in each case. Moreover, the Potency entry in [7], in experiment [8], in experiment [9], in experiment [10], in experiment [12] and in [11] was “inactive” each time.
Consider `CON(C)C(=O)N1N=C(c2cc(F)ccc2F)S[C@]1(CCCN)c1ccccc1`, for which the Potency was 14.8 nM (active) in experiment [1]; 14800 nM (active) in experiment [2]; 4.7 nM (active) in experiment [3]; 1.5 nM (active) in [4]; 1 nM (active) in [5]; 1 nM (active) in experiment [6]. Also, the Potency in experiment [7], in experiment [9] and in experiment [12] was 1 nM (active) in each case. Besides, the Potency entry in [8] and in [10] was “inactive” in each case.
`COC(=O)N1CCN(Cc2cccc(NC(=O)Nc3ccc(C)nc3)c2F)CC1`: the Potency entry in experiment [1], in [2], in [3], in experiment [4], in experiment [5] and in experiment [6] was “inactive” throughout. The Potency result in experiment [8], in experiment [9], in experiment [10] and in [11] was “inactive” throughout.
Consider `NCC1CCC(C(=O)O)CC1` (stereo unspecified), for which the Potency entry in [1], in [2], in experiment [3], in [4], in [5] and in experiment [6] was “inactive” throughout. For the same molecule, the Potency result in experiment [7], in experiment [9], in experiment [10] and in experiment [11] was “inactive” in each case.
